Records with an inconclusive call do not appear. Active and inactive are the calls of the source. Calls come from the whole dose curve; as a rule, active = well fitted inhibition curve with a large enough effect; inconclusive = small, poorly fitted or top-dose-only effect, or effect the other way; inactive = flat fitted curve, though single readings scatter.
biological target: ATP-dependent 6-phosphofructokinase (Trypanosoma brucei brucei) (UniProt O15648); assay: qHTS Assay to Find Inhibitors of T. brucei phosphofructokinase: hit validation (AID 492961);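 note: luminescence reports ADP formed as PFK phosphorylates fructose-6-phosphate with ATP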; details: T. brucei PFK, ADP-Glo luminescence; series mostly up to 51.4 µM
Sequence (O15648 whole entry, looked up): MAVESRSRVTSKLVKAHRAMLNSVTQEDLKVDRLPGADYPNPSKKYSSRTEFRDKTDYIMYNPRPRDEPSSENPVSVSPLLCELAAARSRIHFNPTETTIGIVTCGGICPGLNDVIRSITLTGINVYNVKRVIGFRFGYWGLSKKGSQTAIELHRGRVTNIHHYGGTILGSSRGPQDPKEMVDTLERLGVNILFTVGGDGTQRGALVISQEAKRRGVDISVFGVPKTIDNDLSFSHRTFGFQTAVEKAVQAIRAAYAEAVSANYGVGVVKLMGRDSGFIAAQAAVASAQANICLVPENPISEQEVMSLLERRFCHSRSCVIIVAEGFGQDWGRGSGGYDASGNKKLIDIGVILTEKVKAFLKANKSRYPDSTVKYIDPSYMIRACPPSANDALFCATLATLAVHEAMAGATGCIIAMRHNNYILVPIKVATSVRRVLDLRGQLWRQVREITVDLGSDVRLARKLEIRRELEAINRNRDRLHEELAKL
Outline: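 PFK 1.25 nM, F6P 0.5 mM, ATP 0.1 mM, MgCl2 5 mM, 0.1 M TEA pH 8.0, Tween20 0.01%, BSA 0.1%; 45 min RT. ADP-Glo two-step detection, luminescence. qHTS titration; curve fitting with curve-class categorization.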

SMILES | outcome
CCN1CCCC1=O | inactive
CCOc1ccc(NC(=O)CC(C)O)cc1 (configuration not stated) | inactive
Cc1c(C(N)=O)cc([N+](=O)[O-])cc1[N+](=O)[O-] | inactive
O=C1c2ccccc2C(=O)C1c1ccccc1 | inactive
CCN(CC)CCOc1ccc(C(O)(Cc2ccc(Cl)cc2)c2ccc(C)cc2)cc1 (configuration not stated) | inactive
COc1c2occc2c(OC)c2c(=O)cc(C)oc12 | inactive
CCOc1ccc(Cc2nccc3cc(OCC)c(OCC)cc23)cc1OCC | inactive
CC(C)N=C(N)/N=C(\N)Nc1ccc(Cl)cc1 | inactive
CC(C)(CO)[C@@H](O)C(=O)NCCCO | inactive
NC(CO)(CO)CO | inactive
CCCCOc1cc(C(=O)NCCN(CC)CC)c2ccccc2n1 | inactive
CCN(CC)CCNC(=O)COc1ccc(Cl)cc1 | inactive
CCCCOc1ccc(OCCCN2CCOCC2)cc1 | inactive
CCn1cc(C(=O)O)c(=O)c2cnc(N3CCCC3)nc21 | inactive
OC(CCN1CCCCC1)(c1ccccc1)c1ccccc1 | inactive
O=C(O)CNC(=O)c1ccccc1 | inactive
Cc1c(F)c(N2CCNC(C)C2)cc2c1c(=O)c(C(=O)O)cn2C1CC1 (configuration not stated) | inactive
C[C@H]1C[C@H]2[C@@H]3CCC4=CC(=O)C=C[C@]4(C)[C@@]3(Cl)[C@@H](O)C[C@]2(C)[C@@]1(O)C(=O)CO | inactive
CN(C)CC/C=C1\c2ccccc2Sc2ccc(Cl)cc21 | inactive
CC(C)(C(=O)c1cccnc1)c1cccnc1 | inactive
CC(=O)N/N=C/c1ccc([N+](=O)[O-])o1 | inactive
CCCCCC=CCC=CCCCCCCCC(=O)OCC | inactive

Reference: PubChem BioAssay (NCATS)
